# Data from PubChem BioAssay (NCATS).
# Records with an inconclusive call do not appear. Calls of active or inactive are those of the source. Unless noted, calls follow the shape of the dose curve; as a rule, active = well fitted curve in the direction sought with a large enough effect; inconclusive = small, poorly fitted or top-dose-only effect, or another doubt; inactive = no such curve, though single readings can be large; an effect the other way counts as inactive or inconclusive.
# Columns and labels:
# [1] = HPAF-II Cancer Cell Toxicity qHTS against the NCATS CANVASS Library (AID 1347346); also: % is scaled to controls: 0 for no effect and ±100 for the full control effect; nearly all actives have a fitted effect of over 55% in size
# How it was run: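 First, HPAF-II cells are plated (1000 cells/well) and held 4 h at 37 degrees C. Next, compounds are pin-transferred as an 11-point series. After 72 h, CellTiter-Glo is added and luminescence measured.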
# [2] = UWB1.289 Cancer Cell Toxicity qHTS against the NCATS CANVASS Library (AID 1347347); also: % is scaled to controls: 0 for no effect and ±100 for the full control effect; nearly all actives have a fitted effect of over 60% in size
# How it was run: (§1)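 Viability read-out: CellTiter-Glo luminescence after 72 h compound exposure at 37 °C/5% CO2. Cells plated at 1000/well, 4 h pre-incubation; 11-point titration. Bortezomib served as control.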
# [3] = Panc-1005 Cancer Cell Toxicity qHTS against the NCATS CANVASS Library (AID 1347349); also: % is scaled to controls: 0 for no effect and ±100 for the full control effect; nearly all actives have a fitted effect of over 60% in size
# How it was run: as §1
# [4] = COV-362 Cancer Cell Toxicity qHTS against the NCATS CANVASS Library (AID 1347352); also: % is scaled to controls: 0 for no effect and ±100 for the full control effect
# How it was run: (§2)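 First, 1000 cells go into each well and rest for 4 hours. Next, an 11-point dilution range is pinned in. Plates then incubate 72 hours before CellTiter-Glo addition and luminescence reading.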
# [5] = HEK-293 Cancer Cell Toxicity qHTS against the NCATS CANVASS Library (AID 1347355); also: nearly all actives have a fitted effect of over 65% in size; also: potency is read from the fitted curve at half-maximal effect
# How it was run: as §2
# [6] = KB-3-1 Cancer Cell Toxicity qHTS against the NCATS CANVASS Library (AID 1347366); also: nearly all actives have a fitted effect of over 75% in size; also: potency is read from the fitted curve at half-maximal effect
# How it was run: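 KB-3-1 cells (500 cells/well) in DMEM + 10% FBS were treated with compounds for 72 hr at 37C, 5% CO2. Viability was read as CellTiter-Glo luminescence after 10 minutes at room temperature.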
# [7] = qHTS for Inflammasome Signaling Inhibitors: IL-1-beta AlphaLISA screen against the NCATS CANVASS Library (AID 1347379);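 also: human THP-1 cells primed with LPS then triggered with ATP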;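 as to activity change, negative = inhibition: secreted IL-1B measured as AlphaLISA emission at 615 nm; % is scaled to controls: 0 for no effect and ±100 for the full control effect; lower signal means less IL-1B release which is the wanted effect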
# How it was run: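 Secreted IL-1B from human THP-1 cells quantified by AlphaLISA 16 hr after compound addition (final up to 57.5 uM). A 1 hr compound pretreatment preceded inflammasome activation with 250 ng/mL LPS plus 1.25 mM ATP (final).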
# [8] = DH5-alpha competent E. coli microbial cell viability qHTS against the NCATS CANVASS Library (AID 1347377); conditions: outcome: dose series up to 46.1 µM unless noted
# How it was run: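 Bacteria were dispensed at 0.2 OD, then compounds were pin-transferred. Plates were incubated overnight at 37C, after which BacTiter-Glo was added and luminescence measured 20 min later.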
# [9] = target: Cytochrome P450 3A4 (Homo sapiens) (UniProt P08684); assay: qHTS Assay for Activators of Cytochrome P450 3A4 (AID 885); also: nearly all actives have a fitted effect of over 65% in size
# How it was run: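 Using 20nM recombinant human CYP3A4 in potassium phosphate (200mM), substrate Luciferin-PPXE at 25uM, luminescent luciferin detection followed a 60-min RT NADPH reaction; data scaled to 57 uM ketoconazole.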
# [10] = qHTS to identify inhibitors of the type 1 interferon - major histocompatibility complex class I in skeletal muscle: primary screen against the NCATS Mechanism Interrogation Plate v5.0 (MIPE) Libary (AID 1347411); also: potency is read from the fitted curve at half-maximal effect; nearly all actives have a fitted effect of over 65% in size
# How it was run: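 Seed engineered human myoblasts (HLA-B HiBit) in medium without dexamethasone containing 4 ng/ml IFN-beta; after 1 hr add compound titrations (top 46 uM final). Incubate 24 hrs at 37 C, lyse 10 min with HiBiT reagent, read luminescence.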
# [11] = Primary qHTS for inhibitors of nuclear receptor binding SET domain protein 2 (NSD2) in an isogenic RCH-ACV NSD2 p.E1099K mutant (9B) (AID 1645876); also: potency is read from the fitted curve at half-maximal effect; nearly all actives have a fitted effect of over 70% in size
# [12] = Primary qHTS for inhibitors of nuclear receptor binding SET domain protein 2 (NSD2) in an RCH-ACV wild type WT cells (2C) (AID 1645877); also: potency is read from the fitted curve at half-maximal effect; nearly all actives have a fitted effect of over 70% in size
# [13] = target: Glutathione peroxidase 1 (Homo sapiens) (UniProt P07203); assay: Primary qHTS Assay for Inhibitors of Recombinant Selenoprotein Glutathione Peroxidase 1 (GPX1) (AID 1845191); also: nearly all actives have a fitted effect of over 65% in size
# How it was run: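 NADPH consumption tracked by fluorescence at 340/450 nm between t=0 and t=15 min, room temperature. Final mix: 10 nM GPX1, 100 nM glutathione reductase, 1 mM GSH, 0.5 mM NADPH, 0.5 mM cumene hydroperoxide, 0.01% BSA; 30 min compound–enzyme preincubation.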
# [14] = qHTS drug screen for cell cycle checkpoint inhibitors in PARPi-resistant BRCA-mutant ovarian cancer cell lines. (AID 1963452; calls by dose curve; also: potency is read from the fitted curve at half-maximal effect); conditions: PEO1/OlaR viability, CellTiter-Glo luminescence, 96 h; for Z-AUC: stronger effect = lower value
# How it was run: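 PEO1, PEO4 and PEO1/OlaR ovarian cancer cells, 600 per well, exposed 96 h at 37C to a dilution series. Viability read by CellTiter-Glo luminescence, normalized to DMSO and empty wells; activity summarized as Z-AUC.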
# [15] = qHTS assay to identify inhibitors of the type 1 interferon - major histocompatibility complex class I in skeletal muscle: Counter screen cell viability and HiBit confirmation (AID 1347412); conditions: iHSKM muscle cells + IFN-b, HiBiT or CellTiter-Glo, 24 h; for Potency: HiBiT; for activity change, negative = inhibition: Viability, at 45.9 µM (top of the series); also: potency is read from the fitted curve at half-maximal effect; as to activity change, negative = inhibition: % is scaled to controls: 0 for no effect and ±100 for the full control effect; as to all read-outs here: nearly all actives have a fitted effect of over 60% in size
# How it was run: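 HLA-B*08:01–HiBiT knock-in immortalized human myoblasts (C25cl48) stimulated with 4.0 ng/ml human IFN-beta and dosed with compound in a 12-point 1:3 titration (top final 46 uM). After 24 hrs at 37 C, HiBiT lytic luminescence or CellTiter Glo ATP read out.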
# [16] = target: Phospholipid hydroperoxide glutathione peroxidase GPX4 (Homo sapiens) (UniProt P36969); assay: Primary qHTS Assay for Inhibitors of Recombinant Selenoprotein Glutathione Peroxidase 4 (GPX4) (AID 1845192); conditions: outcome: dose series up to 50 µM unless noted
# How it was run: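 NADPH consumption followed by fluorescence at 340/450 nm, t=0 and after 15 min at room temperature. Reaction started with cumene hydroperoxide (0.5 mM final) after 30 min compound–GPX4 preincubation; final 200 nM GPX4, 100 nM GR, 1 mM GSH, 0.5 mM NADPH.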
# [17] = measured here: PEO1 parental Z-AUC
# Chain of Cytochrome P450 3A4 (Homo sapiens) (P08684 whole entry, looked up): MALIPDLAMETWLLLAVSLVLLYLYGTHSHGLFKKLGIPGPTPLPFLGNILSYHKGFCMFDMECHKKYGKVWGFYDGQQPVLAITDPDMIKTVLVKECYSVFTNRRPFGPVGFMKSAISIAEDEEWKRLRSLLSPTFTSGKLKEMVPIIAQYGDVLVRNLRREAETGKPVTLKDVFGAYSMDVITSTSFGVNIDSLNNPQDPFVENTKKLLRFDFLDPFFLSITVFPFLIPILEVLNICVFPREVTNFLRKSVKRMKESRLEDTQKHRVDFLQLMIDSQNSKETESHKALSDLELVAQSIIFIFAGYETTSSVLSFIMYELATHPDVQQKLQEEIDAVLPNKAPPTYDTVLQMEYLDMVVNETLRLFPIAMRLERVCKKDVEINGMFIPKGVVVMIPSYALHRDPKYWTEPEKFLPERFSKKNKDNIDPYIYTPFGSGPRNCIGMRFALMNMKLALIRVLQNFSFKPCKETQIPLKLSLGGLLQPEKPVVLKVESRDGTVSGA
# Chain of Glutathione peroxidase 1 (Homo sapiens) (P07203 whole entry, looked up): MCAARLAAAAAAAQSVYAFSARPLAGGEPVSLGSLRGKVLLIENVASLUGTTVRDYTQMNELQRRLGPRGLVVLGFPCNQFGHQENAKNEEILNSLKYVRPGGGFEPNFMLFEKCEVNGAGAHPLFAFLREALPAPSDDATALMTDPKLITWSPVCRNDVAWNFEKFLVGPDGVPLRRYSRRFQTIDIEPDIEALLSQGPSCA
# Chain of Phospholipid hydroperoxide glutathione peroxidase GPX4 (Homo sapiens) (P36969 whole entry, looked up): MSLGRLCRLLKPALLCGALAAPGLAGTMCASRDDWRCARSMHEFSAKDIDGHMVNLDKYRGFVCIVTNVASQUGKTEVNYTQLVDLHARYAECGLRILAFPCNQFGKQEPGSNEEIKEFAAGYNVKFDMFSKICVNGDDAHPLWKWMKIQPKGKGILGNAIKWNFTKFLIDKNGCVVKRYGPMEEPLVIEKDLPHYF
structure (smiles),measurement,setting,value
COC(=O)[C@@]12Oc3cccc(O)c3C(O)=C1C(=O)C[C@H](C)[C@H]2O,Potency,[1],inactive
same,Potency,[2],inactive
same,Potency,[3],inactive
same,Potency,[4],inactive
same,Potency,[5],inactive
same,Potency,[6],inactive
same,Potency,[7],inactive
O=c1cc(-c2ccc(O)cc2)oc2cc(O)c([C@@H]3OC(CO)[C@H](O)[C@@H](O)[C@H]3O)c(O)c12 (some centres undefined),Potency,[1],inactive
same,Potency,[2],inactive
same,Potency,[3],inactive
same,Potency,[4],inactive
same,Potency,[5],inactive
same,Potency,[6],inactive
same,outcome,[8],inactive
Cc1cc(C)c(O)c(C(=O)CC2CC(=O)NC(=O)C2)c1,Potency,[5],3720 nM (active)
same,Potency,[6],13200 nM (active)
same,outcome,[8],inactive
same,Potency,[7],inactive
O=C1CC(c2ccc(O)cc2)Oc2ccccc21 (centres undefined),Potency,[9],inactive
O=C1CC(c2ccc(O)cc2)Oc2cc(O)cc(O)c21 (centres undefined),Potency,[9],inactive
O=C(/C=C/c1ccc(CN(CCO)CCc2c[nH]c3ccccc23)cc1)NO,Potency,[10],186 nM (active)
same,Potency,[11],132 nM (active)
same,Potency,[12],132 nM (active)
same,Potency,[13],inactive
same,Potency,[14],174 nM (active)
same,Z-AUC,[14]; [17],-1.35
same,Z-AUC,[14]; measured here: PEO4 Z-AUC,-1.27
same,Potency,[15],198 nM (active)
same,"activity change, negative = inhibition",[15],-12.6% (inactive)
O=C(/C=C/C#Cc1cccc(NS(=O)(=O)c2ccccc2)c1)NO,Potency,[10],2550 nM (active)
same,Potency,[11],456 nM (active)
same,Potency,[12],574 nM (active)
same,Potency,[13],inactive
same,Potency,[16],inactive
same,Z-AUC,[14],-0.732 (inactive)
same,Z-AUC,[14]; [17],-0.336
same,Z-AUC,[14]; measured here: PEO4 Z-AUC,-0.647
same,Potency,[15],6250 nM (active)
same,"activity change, negative = inhibition",[15],-1.87% (inactive)
Cc1ncsc1-c1ccc([C@H](C)NC(=O)[C@@H]2C[C@@H](O)CN2C(=O)[C@@H](NC(=O)COCCCOCCNC(=O)C[C@@H]2N=C(c3ccc(Cl)cc3)c3c(sc(C)c3C)-n3c(C)nnc32)C(C)(C)C)cc1,Potency,[10],208 nM (active)
same,Potency,[11],14.8 nM (active)
same,Potency,[12],18.6 nM (active)
same,Potency,[13],inactive
same,Potency,[16],inactive
same,Z-AUC,[14],-2.25 (inactive)
same,Z-AUC,[14]; [17],-2.46
same,Z-AUC,[14]; measured here: PEO4 Z-AUC,-2.23
same,Potency,[15],394 nM (active)
same,"activity change, negative = inhibition",[15],-12.4% (inactive)
